Measured values as given in article PMC11006913.
Numbering of substitutions follows the chain as printed.

How the values were obtained:
Test in all cases: PBM; 200 nM protein, PBS
Conditions in all cases: dsDNA, one strand shown
[1] = target: SHOX (Homo sapiens, UniProt O15266 103-189)
[2] = target: CRX (Homo sapiens, UniProt O43186 26-111)
[3] = target: CRX (Homo sapiens, UniProt O43186 26-111, E42D)
[4] = target: PITX2 (Homo sapiens, UniProt Q99697 72-157)
[5] = target: CRX (Homo sapiens, UniProt O43186 26-111, R41L)
[6] = target: T1, VENTX (Homo sapiens, UniProt O95231 78-163, R121Q)
T1 sequence: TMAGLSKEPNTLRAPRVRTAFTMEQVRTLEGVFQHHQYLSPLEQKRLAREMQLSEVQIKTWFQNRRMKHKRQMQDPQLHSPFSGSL

[7] = target: T2, VENTX (Homo sapiens, UniProt O95231 78-163)
T2 sequence: T1 sequence with Q44R

[8] = target: ALX4 (Homo sapiens, UniProt Q9H161 200-286)
[9] = target: T3, VENTX (Homo sapiens, UniProt O95231 78-163, Y115F)
T3 sequence: T1 sequence with Y38F, Q44R

[10] = target: ALX4 (Homo sapiens, UniProt Q9H161 200-286, Q225E)
[11] = target: SHOX (Homo sapiens, UniProt O15266 103-189, R173C)
[12] = target: T4, PAX4 (Homo sapiens, UniProt O43316 9-242, R200K)
T4 sequence: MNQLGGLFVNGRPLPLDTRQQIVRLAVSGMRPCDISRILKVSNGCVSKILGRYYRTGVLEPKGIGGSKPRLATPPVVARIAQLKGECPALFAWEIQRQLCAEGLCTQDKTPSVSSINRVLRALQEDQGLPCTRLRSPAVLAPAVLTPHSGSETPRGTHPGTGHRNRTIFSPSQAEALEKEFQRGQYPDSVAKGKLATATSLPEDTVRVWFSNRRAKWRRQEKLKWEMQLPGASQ

[13] = target: T5, PAX4 (Homo sapiens, UniProt O43316 9-242)
T5 sequence: T4 sequence with K192R

[14] = target: T6, PAX4 (Homo sapiens, UniProt O43316 9-242, R200Q)
T6 sequence: T4 sequence with K192Q

[15] = target: T7, PAX4 (Homo sapiens, UniProt O43316 9-242, F177V)
T7 sequence: T4 sequence with F169V, K192R

[16] = target: T8, PAX4 (Homo sapiens, UniProt O43316 9-242, F177Y)
T8 sequence: T4 sequence with F169Y, K192R

[17] = target: T9, PAX4 (Homo sapiens, UniProt O43316 9-242, R227W)
T9 sequence: T4 sequence with K192R, R219W

[18] = target: HOXA7 (Homo sapiens, UniProt P31268 116-202)
[19] = target: HOXA7 (Homo sapiens, UniProt P31268 116-202, W177C)
[20] = target: ALX1 (Homo sapiens, UniProt Q15699 118-204, L144V)
[21] = target: ALX1 (Homo sapiens, UniProt Q15699 118-204, L144R)
[22] = target: ALX1 (Homo sapiens, UniProt Q15699 118-204)
[23] = target: PRRX1 (Homo sapiens, UniProt P54821 80-166, F113S)
[24] = target: PRRX1 (Homo sapiens, UniProt P54821 80-166)
[25] = target: VAX1 (Homo sapiens, UniProt Q5SQQ9 86-172)
[26] = target: VAX1 (Homo sapiens, UniProt Q5SQQ9 86-172, T142I)
[27] = target: VAX1 (Homo sapiens, UniProt Q5SQQ9 86-172, K157R)
[28] = target: T10, NKX2-6 (Homo sapiens, UniProt A6NCS4 118-204, R150C)
T10 sequence: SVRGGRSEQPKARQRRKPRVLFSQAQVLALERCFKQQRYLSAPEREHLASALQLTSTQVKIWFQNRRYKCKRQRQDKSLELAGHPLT

[29] = target: HOXC10 (Homo sapiens, UniProt Q9NYD6 254-340)
[30] = target: HOXC10 (Homo sapiens, UniProt Q9NYD6 254-340, K271E)
[31] = target: HOXB6 (Homo sapiens, UniProt P17509 132-218, K202E)
[32] = target: HOXB6 (Homo sapiens, UniProt P17509 132-218)
Sequence of HOXB6 (Homo sapiens, UniProt P17509 132-218) (P17509 132-218): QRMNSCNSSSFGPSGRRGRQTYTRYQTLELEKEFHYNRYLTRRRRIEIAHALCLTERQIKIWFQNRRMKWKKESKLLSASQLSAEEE

Sequence of SHOX (Homo sapiens, UniProt O15266 103-189) (O15266 103-189): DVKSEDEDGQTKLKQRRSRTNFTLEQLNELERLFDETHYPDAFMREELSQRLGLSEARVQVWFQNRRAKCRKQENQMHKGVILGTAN
Sequence of ALX4 (Homo sapiens, UniProt Q9H161 200-286) (Q9H161 200-286): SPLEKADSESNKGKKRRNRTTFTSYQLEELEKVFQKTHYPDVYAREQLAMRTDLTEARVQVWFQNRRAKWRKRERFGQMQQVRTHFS
Sequence of ALX1 (Homo sapiens, UniProt Q15699 118-204) (Q15699 118-204): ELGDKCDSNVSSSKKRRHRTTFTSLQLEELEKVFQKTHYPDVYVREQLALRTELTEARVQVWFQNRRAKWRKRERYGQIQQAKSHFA
Sequence of ALX4 (Homo sapiens, UniProt Q9H161 200-286, Q225E) (Q9H161 200-286 Q225E): as the sequence (Q9H161 200-286) above, with Q26E counted along it
Sequence of SHOX (Homo sapiens, UniProt O15266 103-189, R173C) (O15266 103-189 R173C): as the sequence (O15266 103-189) above, with R71C counted along it
Sequence of ALX1 (Homo sapiens, UniProt Q15699 118-204, L144V) (Q15699 118-204 L144V): as the sequence (Q15699 118-204) above, with L27V counted along it
Sequence of ALX1 (Homo sapiens, UniProt Q15699 118-204, L144R) (Q15699 118-204 L144R): as the sequence (Q15699 118-204) above, with L27R counted along it
Sequence of CRX (Homo sapiens, UniProt O43186 26-111, E42D) (O43186 26-111 E42D): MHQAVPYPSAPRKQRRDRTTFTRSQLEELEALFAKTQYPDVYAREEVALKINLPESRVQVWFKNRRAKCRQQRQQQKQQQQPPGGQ
Sequence of CRX (Homo sapiens, UniProt O43186 26-111) (O43186 26-111): as the sequence (O43186 26-111 E42D) above, with D17E counted along it
Sequence of HOXC10 (Homo sapiens, UniProt Q9NYD6 254-340, K271E) (Q9NYD6 254-340 K271E): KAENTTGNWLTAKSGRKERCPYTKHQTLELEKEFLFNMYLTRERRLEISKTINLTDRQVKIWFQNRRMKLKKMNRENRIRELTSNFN
Sequence of VAX1 (Homo sapiens, UniProt Q5SQQ9 86-172, K157R) (Q5SQQ9 86-172 K157R): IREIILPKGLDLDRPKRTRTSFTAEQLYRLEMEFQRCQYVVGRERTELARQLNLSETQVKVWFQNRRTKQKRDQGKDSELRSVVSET
Sequence of PRRX1 (Homo sapiens, UniProt P54821 80-166, F113S) (P54821 80-166 F113S): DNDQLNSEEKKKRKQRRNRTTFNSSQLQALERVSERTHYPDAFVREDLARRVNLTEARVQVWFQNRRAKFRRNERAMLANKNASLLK
Sequence of VAX1 (Homo sapiens, UniProt Q5SQQ9 86-172) (Q5SQQ9 86-172): as the sequence (Q5SQQ9 86-172 K157R) above, with R72K counted along it
Sequence of HOXC10 (Homo sapiens, UniProt Q9NYD6 254-340) (Q9NYD6 254-340): as the sequence (Q9NYD6 254-340 K271E) above, with E18K counted along it
Sequence of CRX (Homo sapiens, UniProt O43186 26-111, R41L) (O43186 26-111 R41L): as the sequence (O43186 26-111 E42D) above, with R16L, D17E counted along it
Sequence of HOXA7 (Homo sapiens, UniProt P31268 116-202, W177C) (P31268 116-202 W177C): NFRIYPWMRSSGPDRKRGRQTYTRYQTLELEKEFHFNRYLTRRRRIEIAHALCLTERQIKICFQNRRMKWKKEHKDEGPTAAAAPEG
Sequence of HOXA7 (Homo sapiens, UniProt P31268 116-202) (P31268 116-202): as the sequence (P31268 116-202 W177C) above, with C62W counted along it
Sequence of HOXB6 (Homo sapiens, UniProt P17509 132-218, K202E) (P17509 132-218 K202E): as the sequence (P17509 132-218) above, with K71E counted along it
Sequence of VAX1 (Homo sapiens, UniProt Q5SQQ9 86-172, T142I) (Q5SQQ9 86-172 T142I): as the sequence (Q5SQQ9 86-172 K157R) above, with T57I, R72K counted along it
Sequence of PRRX1 (Homo sapiens, UniProt P54821 80-166) (P54821 80-166): as the sequence (P54821 80-166 F113S) above, with S34F counted along it

For CGGATTAG, the binding signal [1] was 8.9 upbm affinity estimate (log intensity, higher = more binding, comparable within an allelic series), the binding signal [2] was 13.6 upbm affinity estimate (log intensity, higher = more binding, comparable within an allelic series) and the binding signal [3] was 13.7 upbm affinity estimate (log intensity, higher = more binding, comparable within an allelic series). The binding signal [4] was 13.2 upbm affinity estimate (log intensity, higher = more binding, comparable within an allelic series) and the binding signal [5] was 13.4 upbm affinity estimate (log intensity, higher = more binding, comparable within an allelic series).
GCGCCCCC was tested, and the binding signal [1] was 7.04 upbm affinity estimate (log intensity, higher = more binding, comparable within an allelic series), the binding signal [6] was 8.12 upbm affinity estimate (log intensity, higher = more binding, comparable within an allelic series) and the binding signal [7] was 8.12 upbm affinity estimate (log intensity, higher = more binding, comparable within an allelic series). The binding signal [8] was 8.12 upbm affinity estimate (log intensity, higher = more binding, comparable within an allelic series), the binding signal [9] was 8.06 upbm affinity estimate (log intensity, higher = more binding, comparable within an allelic series) and the binding signal [10] was 8.14 upbm affinity estimate (log intensity, higher = more binding, comparable within an allelic series). The binding signal [11] was 7.07 upbm affinity estimate (log intensity, higher = more binding, comparable within an allelic series).
GGGAACCC was tested, and the binding signal [1] was 7.2 upbm affinity estimate (log intensity, higher = more binding, comparable within an allelic series), the binding signal [12] was 9.42 upbm affinity estimate (log intensity, higher = more binding, comparable within an allelic series) and the binding signal [13] was 9.42 upbm affinity estimate (log intensity, higher = more binding, comparable within an allelic series). For the same sequence, the binding signal [14] was 9.62 upbm affinity estimate (log intensity, higher = more binding, comparable within an allelic series), the binding signal [11] was 7.06 upbm affinity estimate (log intensity, higher = more binding, comparable within an allelic series) and the binding signal [15] was 9.39 upbm affinity estimate (log intensity, higher = more binding, comparable within an allelic series). The binding signal [16] was 9.36 upbm affinity estimate (log intensity, higher = more binding, comparable within an allelic series) and the binding signal [17] was 9.48 upbm affinity estimate (log intensity, higher = more binding, comparable within an allelic series).
In the case of TAACAATA, the binding signal [1] is reported as 8.71 upbm affinity estimate (log intensity, higher = more binding, comparable within an allelic series), the binding signal [18] is reported as 9.77 upbm affinity estimate (log intensity, higher = more binding, comparable within an allelic series) and the binding signal [19] is reported as 8.92 upbm affinity estimate (log intensity, higher = more binding, comparable within an allelic series).
In the case of GCAAATTA, the binding signal [1] is reported as 11.6 upbm affinity estimate (log intensity, higher = more binding, comparable within an allelic series), the binding signal [12] is reported as 11.6 upbm affinity estimate (log intensity, higher = more binding, comparable within an allelic series) and the binding signal [13] is reported as 12.1 upbm affinity estimate (log intensity, higher = more binding, comparable within an allelic series). The binding signal [20] was 11.2 upbm affinity estimate (log intensity, higher = more binding, comparable within an allelic series), the binding signal [14] was 11.9 upbm affinity estimate (log intensity, higher = more binding, comparable within an allelic series) and the binding signal [11] was 8.89 upbm affinity estimate (log intensity, higher = more binding, comparable within an allelic series). The binding signal [21] was 10.8 upbm affinity estimate (log intensity, higher = more binding, comparable within an allelic series), the binding signal [15] was 10.3 upbm affinity estimate (log intensity, higher = more binding, comparable within an allelic series) and the binding signal [16] was 10.8 upbm affinity estimate (log intensity, higher = more binding, comparable within an allelic series). The binding signal [17] was 10.8 upbm affinity estimate (log intensity, higher = more binding, comparable within an allelic series) and the binding signal [22] was 12 upbm affinity estimate (log intensity, higher = more binding, comparable within an allelic series).
For GGAGGGAA, the binding signal [1] was 7.13 upbm affinity estimate (log intensity, higher = more binding, comparable within an allelic series), the binding signal [23] was 9.41 upbm affinity estimate (log intensity, higher = more binding, comparable within an allelic series) and the binding signal [11] was 7.16 upbm affinity estimate (log intensity, higher = more binding, comparable within an allelic series). The binding signal [24] was 9.45 upbm affinity estimate (log intensity, higher = more binding, comparable within an allelic series).
For CCACCCGG, the binding signal [1] was 7.19 upbm affinity estimate (log intensity, higher = more binding, comparable within an allelic series), the binding signal [8] was 8.21 upbm affinity estimate (log intensity, higher = more binding, comparable within an allelic series) and the binding signal [10] was 8.29 upbm affinity estimate (log intensity, higher = more binding, comparable within an allelic series). For the same sequence, the binding signal [20] was 6.62 upbm affinity estimate (log intensity, higher = more binding, comparable within an allelic series), the binding signal [11] was 7.17 upbm affinity estimate (log intensity, higher = more binding, comparable within an allelic series) and the binding signal [21] was 6.65 upbm affinity estimate (log intensity, higher = more binding, comparable within an allelic series). For the same sequence, the binding signal [25] was 7.3 upbm affinity estimate (log intensity, higher = more binding, comparable within an allelic series), the binding signal [26] was 7 upbm affinity estimate (log intensity, higher = more binding, comparable within an allelic series) and the binding signal [22] was 6.35 upbm affinity estimate (log intensity, higher = more binding, comparable within an allelic series). For the same sequence, the binding signal [27] was 7.13 upbm affinity estimate (log intensity, higher = more binding, comparable within an allelic series).
In the case of AGCTCCAG, the binding signal [1] is reported as 7.12 upbm affinity estimate (log intensity, higher = more binding, comparable within an allelic series), the binding signal [8] is reported as 7.91 upbm affinity estimate (log intensity, higher = more binding, comparable within an allelic series) and the binding signal [10] is reported as 8.27 upbm affinity estimate (log intensity, higher = more binding, comparable within an allelic series). The binding signal [20] was 6.26 upbm affinity estimate (log intensity, higher = more binding, comparable within an allelic series), the binding signal [11] was 7.22 upbm affinity estimate (log intensity, higher = more binding, comparable within an allelic series) and the binding signal [21] was 6.27 upbm affinity estimate (log intensity, higher = more binding, comparable within an allelic series). For the same sequence, the binding signal [22] was 6.1 upbm affinity estimate (log intensity, higher = more binding, comparable within an allelic series).
For CACCACCC, the binding signal [1] was 7.17 upbm affinity estimate (log intensity, higher = more binding, comparable within an allelic series), the binding signal [12] was 9.48 upbm affinity estimate (log intensity, higher = more binding, comparable within an allelic series) and the binding signal [13] was 9.49 upbm affinity estimate (log intensity, higher = more binding, comparable within an allelic series). For the same sequence, the binding signal [28] was 9.46 upbm affinity estimate (log intensity, higher = more binding, comparable within an allelic series), the binding signal [14] was 9.54 upbm affinity estimate (log intensity, higher = more binding, comparable within an allelic series) and the binding signal [11] was 7.25 upbm affinity estimate (log intensity, higher = more binding, comparable within an allelic series). For the same sequence, the binding signal [15] was 9.4 upbm affinity estimate (log intensity, higher = more binding, comparable within an allelic series), the binding signal [16] was 9.47 upbm affinity estimate (log intensity, higher = more binding, comparable within an allelic series) and the binding signal [17] was 9.4 upbm affinity estimate (log intensity, higher = more binding, comparable within an allelic series).
GGCGCGAA was tested, and the binding signal [1] was 7.15 upbm affinity estimate (log intensity, higher = more binding, comparable within an allelic series), the binding signal [29] was 10.1 upbm affinity estimate (log intensity, higher = more binding, comparable within an allelic series) and the binding signal [11] was 7.19 upbm affinity estimate (log intensity, higher = more binding, comparable within an allelic series). The binding signal [30] was 10.1 upbm affinity estimate (log intensity, higher = more binding, comparable within an allelic series).
GCAGAGCC was tested, and the binding signal [1] was 7.11 upbm affinity estimate (log intensity, higher = more binding, comparable within an allelic series), the binding signal [31] was 8.95 upbm affinity estimate (log intensity, higher = more binding, comparable within an allelic series) and the binding signal [11] was 7.16 upbm affinity estimate (log intensity, higher = more binding, comparable within an allelic series). For the same sequence, the binding signal [32] was 8.72 upbm affinity estimate (log intensity, higher = more binding, comparable within an allelic series).
